Laboratory results from PubChem BioAssay AID1159580 (chemical genetic matrix, 2015).
Where “and” joins values, the source holds several entries; their conditions need not be identical. Equal values may be shown once. Among all 5,500 compounds or so, about 2,000 (36%) were called active. About 18% were inconclusive and are not listed. Rule as the data show it: active = normalized growth mostly below about 0.91 (no sharp cut-off); inconclusive = no clear call, values can overlap the other calls; inactive = mostly above about 0.92. The list shows a part of the results.

Test: chemical genetic growth profiling, strain panel (AID 1159580);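 also: tested at 20 µM; growth read once vehicle control cultures reached saturation at 30 °C; 1 = growth at the plate median or of vehicle wells; lower values mean less growth of the strain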
Details: S. cerevisiae deletion strains, growth OD

Measured: normalized growth

O=C(O)c1ccccc1OP(=O)(O)O
inactive: locus YAL021C, strain ccr4, stronger effect = lower value 0.962 | locus YAL026C, strain drs2, stronger effect = lower value 1.01 | locus YAL030W, strain snc1, stronger effect = lower value 1 | locus YBL061C, strain skt5, stronger effect = lower value 1.01 | locus YBR009C, strain hhf1, stronger effect = lower value 1.03 | locus YBR021W, strain FUR4, stronger effect = lower value 1.01 | locus YBR023C, strain chs3, stronger effect = lower value 1.01 | locus YBR171W, strain sec66, stronger effect = lower value 1.01 | locus YBR229C, strain ROT2, stronger effect = lower value 1.01 | locus YBR231C, strain swc5, stronger effect = lower value 1.02 | locus YBR279W, strain paf1, stronger effect = lower value 1 | locus YCL011C, strain gbp2, stronger effect = lower value 1.01 | locus YCL016C, strain dcc1, stronger effect = lower value 1 | locus YCL029C, strain bik1, stronger effect = lower value 0.994 | locus YCL061C, strain MRC1, stronger effect = lower value 1 | locus YCL069W, strain vba3, stronger effect = lower value 0.997 | locus YCR088W, strain abp1, stronger effect = lower value 1.01 | locus YDL005C, strain med2, stronger effect = lower value 1 | locus YDL035C, strain GPR1, stronger effect = lower value 1.01 | locus YDL040C, strain nat1, stronger effect = lower value 0.996 | locus YDL074C, strain BRE1, stronger effect = lower value 1.02 | locus YDL101C, strain DUN1, stronger effect = lower value 1.02 | locus YDL134C, strain PPH21, stronger effect = lower value 1.02 | locus YDL185W, strain tfp1, stronger effect = lower value 0.976 | locus YDL192W, strain arf1, stronger effect = lower value 0.989 | locus YDR001C, strain nth1, stronger effect = lower value 0.993 | locus YDR069C, strain doa4, stronger effect = lower value 1.02 | locus YDR101C, strain arx1, stronger effect = lower value 1.01 | locus YDR137W, strain rgp1, stronger effect = lower value 0.987 | locus YDR150W, strain NUM1, stronger effect = lower value 1.01 | locus YDR159W, strain sac3, stronger effect = lower value 1.02 | locus YDR162C, strain NBP2, stronger effect = lower value 1.02 | locus YDR195W, strain ref2 1.01 | locus YDR297W, strain sur2, stronger effect = lower value 1 | locus YDR318W, strain mcm21, stronger effect = lower value 0.992 | locus YDR334W, strain swr1, stronger effect = lower value 1 | locus YDR335W, strain msn5, stronger effect = lower value 1.01 | locus YDR388W, stronger effect = lower value 0.987 | locus YDR392W, strain spt3, stronger effect = lower value 0.979 | locus YDR502C, strain sam2, stronger effect = lower value 0.994 | locus YEL003W, strain gim4, stronger effect = lower value 1.01 | locus YEL037C, strain rad23, stronger effect = lower value 0.997 | locus YEL061C, strain CIN8 (second series), stronger effect = lower value 1.01 | locus YEL061C, strain CIN8, stronger effect = lower value 1.01 | locus YER015W, strain faa2, stronger effect = lower value 1.01 | locus YER016W, strain bim1, stronger effect = lower value 1 | locus YER110C, stronger effect = lower value 0.992 | locus YER111C, strain swi4, stronger effect = lower value 1.01 | locus YER155C, strain BEM2 (second series), stronger effect = lower value 1.05 | locus YER155C, strain BEM2, stronger effect = lower value 1.01 | locus YER167W, strain BCK2, stronger effect = lower value 1.01 | locus YFR010W, strain ubp6, stronger effect = lower value 1.03 | locus YGL078C, strain dbp3, stronger effect = lower value 0.997 | locus YGL086W, strain mad1, stronger effect = lower value 0.996 | locus YGL167C, strain pmr1, stronger effect = lower value 1.01 | locus YGL173C, strain kem1, stronger effect = lower value 1.01 | locus YGL227W, strain vid30, stronger effect = lower value 1.01 | locus YGL240W, strain doc1, stronger effect = lower value 1.02 | locus YGL248W, strain PDE1, stronger effect = lower value 1.02 | locus YGL253W, strain hxk2, stronger effect = lower value 1.04 | locus YGR135W, strain pre9, stronger effect = lower value 0.988 | locus YGR252W, strain gcn5, stronger effect = lower value 0.97 | locus YHR013C, strain ard1, stronger effect = lower value 0.997 | locus YHR027C, strain rpn1, stronger effect = lower value 1 | locus YHR030C, strain SLT2, stronger effect = lower value 1.01 and 0.96 | locus YHR079C, strain IRE1 (second series), stronger effect = lower value 0.996 | locus YHR079C, strain IRE1, stronger effect = lower value 0.95 | locus YHR094C, strain hxt1, stronger effect = lower value 0.991 | locus YHR129C, strain ARP1, stronger effect = lower value 1.01 | locus YHR142W, strain chs7, stronger effect = lower value 0.958 | locus YHR200W, strain rpn10, stronger effect = lower value 0.995 | locus YIL066C, strain RNR3, stronger effect = lower value 1.02 | locus YIL073C, strain SPO22, stronger effect = lower value 0.999 | locus YIL125W, strain kgd1, stronger effect = lower value 0.987 | locus YIR030C, strain dcg1, stronger effect = lower value 0.995 | locus YJL092W, strain hpr5, stronger effect = lower value 1 | locus YJL095W, strain BCK1 (second series), stronger effect = lower value 1 | locus YJL095W, strain BCK1, stronger effect = lower value 1.03 and 0.973 | locus YJL115W, strain asf1, stronger effect = lower value 0.99 | locus YJL129C, strain trk1, stronger effect = lower value 1 | locus YJL134W, strain LCB3, stronger effect = lower value 1 | locus YJL154C, strain vps35, stronger effect = lower value 0.996 | locus YJL164C, strain tpk1, stronger effect = lower value 0.981 | locus YJL166W, strain qcr8, stronger effect = lower value 1.01 | locus YJL168C, strain set2, stronger effect = lower value 0.986 | locus YJL187C, strain SWE1 (second series), stronger effect = lower value 1.02 | locus YJL187C, strain SWE1, stronger effect = lower value 0.997 | locus YJR043C, strain POL32, stronger effect = lower value 1.01
